Screening data: PubChem BioAssay, Broad Institute
esBAF inh: SWI/SNF esBAF complex inhibition; mouse ES cells, Bmi1-luciferase knock-in reporter, 24 h; 100% = twice the neutral-well signal; reporter increase, % at 12.5 µM; 350,000 compounds, 2% hits; AID 602393; in the data active means activation above about 40%; inconclusive means no clear call, values can overlap the other calls;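 further: 0% = median of the plate's neutral control wells and 100% = double that signal; a rise in the Bmi1 reporter signal indicates esBAF inhibition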
HSF1 activator: increases HSF-1 driven luciferase reporter signal; NIH3T3-HGL HSF-1 luciferase reporter, MG132, 8 h; 100% = twice DMSO control signal; activation, % at 9 µM; 300,000 compounds, 1.7% hits;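 active means mean replicate activation of at least 50% with a set share of replicates each reaching 50%; inconclusive means only one of those two conditions met; inactive means mean below 50% and too few replicates reaching it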;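 further: 0% = median of the neutral control wells and 100% = twice that signal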
HSF1 inhib: HSF1 inhibition. NIH3T3-HGL HSE-luciferase, MG132-induced, luminescence 8 h; stronger effect = lower value. activity change, negative = inhibition, % at 7.5 µM (by protocol). AID 2098. 300,000 compounds, 0.77% hits;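 active means more than half of replicate wells show activity change below -50%, luminescence cut by over half; inconclusive means some wells, but at most half, below -50%; inactive means no replicate well below -50%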;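 further: luciferase reports HSF-1 transcriptional activity via heat shock element; 0% = median of DMSO wells and -100% = zero luminescence signal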
MITF act: increases MITF-driven TRPM1 promoter luciferase signal | SK-MEL-5 TRPM1-promoter luciferase, 24 h; % of positive control, neutral wells = 0 | 300,000 compounds, 0.75% hits | AID 588334 | activation, % at 12.5 µM;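 active means mean activation of at least 80% with every replicate also reaching 80%; inconclusive means mean reaches 80% but some replicate falls short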;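 further: 0% = neutral control wells and 100% = parthenolide positive control wells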
Wnt act: Wnt/beta-catenin pathway activation; Wnt/beta-catenin reporter cell assay, activator, plate reader; activation, % at 9.35 µM; 300,000 compounds, 1.2% hits; AID 743398; in the data active means activation above about 30%, passing the limit was not always enough; inconclusive means no clear call, values can overlap the other calls;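 further: 0% = neutral control wells and 100% = positive control wells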
* marks the source's active call; other numbers are inactive results; ? = inconclusive; / = no result given. Sampled rows, rich in hits. Any-hit rate of the full collection: about 3.9%.

SMILES	esBAF inh	HSF1 activator	HSF1 inhib	MITF act	Wnt act
CC(=O)c1c(C)[nH]c(C(=O)OCc2cccc(C)c2)c1C	54*	17	13	15	8
Cc1cccc(OCc2nnc(SCC(=O)N(C(C)C)C(C)C)n2Cc2ccco2)c1C	3	60*	37	-16	/
O=C(CN1C(=O)CCC1=O)Nc1nc(-c2ccc3ccccc3c2)cs1	/	32	19	67	44*
O=C(Nc1ccccc1O)c1cc2cc(Br)ccc2oc1=O	20	33	16	101*	?
COC(=O)Cc1[nH]n(-c2nc3ccccc3s2)c(=O)c1C(C)=Nc1ccc(C)cc1	/	6	2	-96	-2
Cc1ccc(NCc2nc3ccccc3n2C)cc1C	51*	?	26	/	13
CCOc1ccc(N2CC(NS(=O)(=O)c3cccs3)CC2=O)cc1 (stereo unspecified)	7	1	-1	-2	2
CCOC(=O)Cc1cnc(NC(=O)c2ccccc2)s1	51*	-59	-54*	48	-1
O=C(Nc1ccccn1)c1ccc2ccccc2n1	/	74*	37	33	/
Cc1cc(C)cc(OC(=O)CCN2C(=O)c3ccccc3C2=O)c1	-1	-6	-5	0	/
COc1ccc(-c2ccc(NC(=O)c3ccc(Br)o3)cc2)nn1	27	10	16	98*	31*
Cc1cc(C(=O)COC(=O)c2ccc(Br)o2)c(C)n1C	45*	?	22	111*	17
NC(=O)c1ccc(NC(=O)CC23CC4CC(CC(Br)(C4)C2)C3)cc1	2	76*	36	-10	-2
O=C1COc2ccc(C(=O)COC(=O)c3ccc(Cl)cc3[N+](=O)[O-])cc2N1	-6	11	3	0	-2
CCC(CC)C(=O)NCCc1cc2cc(C)c(C)cc2[nH]c1=O	-1	1	-9	2	-5
O=C(C[C@H]1CC[C@H](NC(=O)C2CCC2)[C@H](CO)O1)NC1CCC1	-5	/	/	/	/
C(=N\Nc1nc2ccccc2s1)/c1ccccn1	/	-88	-87*	/	-12
Cc1ccc(/C(N)=N/OC(=O)c2ccc(C)cc2Cl)cc1	/	-70	-63*	-14	-1
COc1ccc(N(CCCN2C(=O)c3cccc4cccc(c34)C2=O)C(=O)c2ccncc2)cc1	/	-4	-1	1	-1
Cc1ccc(N=Nc2c(O)n(CN3CCOCC3)c3ccccc23)cc1	54*	49	14	/	/
Cc1ccc(OCc2nnc(SCC(=O)O)n2-c2ccccc2)cc1	/	3	-4	/	-1
COc1ccc(/C(O)=C2/C(=O)C(=O)N(c3ccccn3)C2c2ccc(F)cc2)cc1 (stereo unspecified)	23	20	14	84*	1
C[C@H]1CN([C@@H](C)CO)S(=O)(=O)c2ccc(C#Cc3ccccc3F)cc2O[C@@H]1CN(C)CC1CCOCC1	-7	/	/	/	/
Cc1cccc(C)c1OCCCCn1cnc2ccccc2c1=O	-2	21	8	1	/
CSc1nc(Cl)c(Cc2ccc(OC(C)C)cc2)c(N(C)C)n1	/	59*	17	-13	-1
SMILES	esBAF inh	HSF1 activator	HSF1 inhib	MITF act	Wnt act
Cc1ccc(S(=O)(=O)N(C)C[C@H]2Oc3ccc(NC(=O)Nc4cccc5ccccc45)cc3C(=O)N([C@@H](C)CO)C[C@H]2C)cc1	6	/	/	/	/
CCCOc1ccc2ccccc2c1/C=C1\SC(=O)NC1=O	2	13	0	/	1
CN1CCN(C(=O)C[C@@H]2CC[C@H](NS(=O)(=O)c3cccc(F)c3)[C@@H](CO)O2)CC1	-4	/	/	/	/
C[C@@H]1CN([C@@H](C)CO)C(=O)Cc2cc(NC(=O)CCCCCC(=O)Nc3ccccc3N)ccc2O[C@@H]1CN(C)C(=O)Nc1ccc2c(c1)OCO2	-3	/	/	/	/
O=C(/C=C/Nc1cccc(C(F)(F)F)c1)c1ccc(Oc2ncccn2)cc1	49*	-29	-21	30	/
O=C(C[C@H]1CC[C@H]2[C@@H](COC[C@H](O)CN2C(=O)c2ccccc2F)O1)NCc1ccc(Cl)cc1	0	/	/	/	/
CCN(C(=O)c1cc2c(=O)[nH]c3ccc(C)cc3c2s1)c1ccccc1F	/	58*	11	4	-4
CC(=O)c1cccc(NC(=O)C(OC(=O)c2cccs2)c2ccccc2)c1 (stereo unspecified)	/	21	-5	7	-2
Cc1ccc(S(=O)(=O)Nc2ccc3c(c2)CC(=O)N([C@H](C)CO)C[C@H](C)[C@@H](CN(C)C(=O)Nc2c(C)noc2C)O3)cc1	-4	/	/	/	/
COc1ccc(NC(=O)C2CCN(c3nc(-c4ccc(OC)cc4)no3)CC2)cc1	-23	-17	-9	/	3
CCN(CC)C(=O)c1cc2c(=O)n3ccccc3nc2s1	42*	6	14	21	21
O=Cc1ccc(-c2cccc(C(=O)O)c2)o1	28	-17	7	8	4
Cn1nccc1C(=O)Nc1ccc2c(c1)OCO2	/	0	11	73	13
O=C1COc2ccc(C(=O)COC(=O)c3ccccc3[N+](=O)[O-])cc2N1	77*	42	24	21	5
CC(=O)Nc1ccccc1NC(=O)c1ccc2c(c1)OCO2	-7	/	/	/	2
CC(=O)N1c2ccc(S(=O)(=O)N3CCCC3)cc2CC1C(=O)NCc1ccc(N(C)C)cc1 (stereo unspecified)	-30	57*	18	3	0
N/C(=N\OC(=O)c1ccc(Cl)cc1Cl)c1ccc(Cl)cc1	-4	-73	-72*	-4	/
Cc1ccc(S(=O)(=O)Nc2ccc3c(c2)C(=O)N([C@H](C)CO)C[C@H](C)[C@H](CN(C)S(=O)(=O)c2cn(C)cn2)O3)cc1	1	/	/	/	/
N#C/C(=C1/CCCCCN1)c1nc2ccccc2[nH]1	50*	-3	5	62	/
OC1CCCN(c2c3c(nc4cc(-c5cccc(F)c5)nn24)CCCC3)C1 (stereo unspecified)	/	31	9	87*	14
COc1ccc(OC)c(NC(=O)CS(=O)(=O)Cc2ccccc2)c1	7	-71	-61*	-8	-1
O=C(CS(=O)c1ccc(C(F)(F)F)cc1[N+](=O)[O-])Oc1ccc(Cl)cc1 (stereo unspecified)	10	73*	65	-30	17
CC(Sc1cnc2ccccc2n1)C(=O)O (stereo unspecified)	/	-28	-8	4	1
CN(C)S(=O)(=O)c1ccc2nc(NC(=O)c3cccs3)sc2c1	9	28	16	52	/
CCOC(=O)c1sc2nc3c(cc2c1N)COC(C(C)C)C3 (stereo unspecified)	/	-69	-60*	/	/
SMILES	esBAF inh	HSF1 activator	HSF1 inhib	MITF act	Wnt act
C=CCOc1ccccc1/C=N/NC(=O)c1ccc(Cl)cc1Cl	-2	36	-1	2	2
Cc1csc(NC(=O)c2ccc3ccccc3n2)n1	3	55*	26	36	26
O=C(Nc1nc2ccccc2[nH]1)c1ccc(Cl)cc1	-27	39	23	-3	-3
Cn1ccnc1SCC(=O)N(C1CCCCC1)C1CCCCC1	23	-75	-68*	1	-1
COc1ccc(/C=C/C2=NC(=C\N(C)C)/C(=O)O2)cc1	51*	6	6	47	-1
C[C@H](CO)N1C[C@H](C)[C@@H](CN(C)S(=O)(=O)c2ccccc2)Oc2ccc(NS(=O)(=O)c3ccccc3)cc2CC1=O	-2	/	/	/	/
